Screening results (PubChem)
RGS16-Gao – modulates binding between human RGS16 and Galphao; binding response (% of control), % at 10 µM; bead-based flow cytometry RGS16-Galphao binding, fluorescence; actives lie on both sides; 0.38% of 220,000 active;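 also: Galphao activated by GDP with aluminum fluoride before binding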
Target sequence (O15492 whole entry, looked up): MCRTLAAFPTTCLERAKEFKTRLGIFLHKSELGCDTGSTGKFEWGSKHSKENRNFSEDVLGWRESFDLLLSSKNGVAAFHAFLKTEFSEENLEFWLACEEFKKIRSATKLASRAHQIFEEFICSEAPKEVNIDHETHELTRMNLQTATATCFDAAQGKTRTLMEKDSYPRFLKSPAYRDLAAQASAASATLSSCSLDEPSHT
Target sequence (P09471 whole entry, looked up): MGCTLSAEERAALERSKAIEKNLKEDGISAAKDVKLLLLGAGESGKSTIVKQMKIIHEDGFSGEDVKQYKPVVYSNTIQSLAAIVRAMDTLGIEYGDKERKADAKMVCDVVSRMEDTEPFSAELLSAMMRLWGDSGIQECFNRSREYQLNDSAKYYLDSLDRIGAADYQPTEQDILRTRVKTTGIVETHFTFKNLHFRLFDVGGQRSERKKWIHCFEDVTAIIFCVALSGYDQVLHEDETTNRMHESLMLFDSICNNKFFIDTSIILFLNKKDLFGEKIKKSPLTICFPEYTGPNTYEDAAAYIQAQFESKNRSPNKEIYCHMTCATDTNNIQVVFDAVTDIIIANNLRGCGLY
RGS7-Gao – regulators of human RGS7-Galphao interaction; Multiplexed bead flow cytometry, RGS7-Galphao binding; actives lie on both sides; 0.35% of 220,000 active; binding response (% of control), % at 10 µM; P09471; in the data active = binding response below about 49% or above about 150%; inconclusive = no clear call, values can overlap the other calls; inactive = in between;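 also: fluorescent Galphao held in activated GDP-AlF4 state binding bead-coupled RGS7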
Target sequence (P09471 whole entry, looked up): as above
RGS4-Gao reg – modulates binding of RGS4 to human Galphao; binding response (% of control), % at 10 µM; 0.33% of 220,000 active; Multiplexed bead flow cytometry; actives lie on both sides; P09471; in the data active = binding response below about 49% or above about 150%; inactive = in between;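 also: fluorescent Galphao activated with aluminum fluoride binding bead-coupled RGS4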
RGS8-Gao – modulates binding of RGS8 to human Galphao; P09471; multiplexed bead flow cytometry; actives lie on both sides; response (percent of control binding), % at 10 µM; 0.34% of 220,000 active; AID 1423; in the data active = response below about 60% or above about 140%; inactive = in between;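 also: Galphao activated as the GDP aluminium fluoride complex binding bead-coupled RGS8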
RGS4-Gao HTS – regulators of human RGS4-Galphao interaction; RGS4–Galpha-o binding response, % at 10 µM; AID 1504; shares compounds with RGS16-Gao; 99% of 1,600 active; multiplexed bead flow cytometry, RGS–Galpha-o binding;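 also: fluorescently labeled Galpha-o bound to GDP with aluminium fluoride binding biotinylated RGS beads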
Biotin-avidin – counter-screen: compounds disrupting biotin binding to avidin beads; shares compounds with RGS16-Gao; streptavidin beads, fluorescein-biotin binding, flow cytometry; inhibition, % at 10 µM; 1,700 tested, under 10 active;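 active = inhibition above 50%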;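 also: median green fluorescence of gated singlet beads compared with DMSO control wells; 0% = DMSO wells and 100% = complete loss of bead fluorescence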
RGS8-Gao single – confirmation of regulators of human RGS8-Galphao interaction | shares compounds with RGS16-Gao | bead-based flow cytometry RGS8-Galphao binding, fluorescence; actives lie on both sides | binding response (% of control), % at 10 µM | 3% of 1,700 active; in the data active = binding response below about 72% or above about 130%; inactive = in between;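 also: Galphao activated as GDP AlF4 complex before binding bead RGS8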
RGS7-Gao confirm – confirmation of regulators of human RGS7-Galphao interaction; 7.8% of 1,700 active; bead-based flow cytometry RGS7-Galphao binding; actives lie on both sides; response (percent of control binding), % at 10 µM; shares compounds with RGS16-Gao; in the data active = response below about 75% or above about 130%; inactive = in between;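 also: fluorescent Galphao activated with GDP and aluminum fluoride binding bead-coupled RGS7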
RGS16-Gao single – RGS16-Galphao interaction regulation, single point confirmation; 4% of 1,700 active; bead-based flow cytometry, RGS16-Galphao binding; actives lie on both sides; shares compounds with RGS16-Gao; response (% of control binding), % at 10 µM; AID 1838; in the data active = response below about 74% or above about 130%; inactive = in between;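 also: Galphao activated as the GDP aluminium fluoride complex binding bead-coupled RGS16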
RGS4-Gao single – confirmation of regulators of human RGS4-Galphao interaction | shares compounds with RGS16-Gao | RGS4-Galphao binding, multiplexed bead flow cytometry; actives lie on both sides | binding response (% of control), % at 10 µM | 4% of 1,700 active; in the data active = binding response below about 74% or above about 130%; inactive = in between
RGS19-Gao single – RGS19-Galphao interaction regulation, single point confirmation; shares compounds with RGS16-Gao; bead-based flow cytometry RGS19-Galphao binding; actives lie on both sides; response (percent of control binding), % at 10 µM; 5% of 1,700 active; AID 1841; in the data active = response below about 50% or above about 160%; inactive = in between;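 also: 100% = no compound control and 0% = blank background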
An asterisk follows results filed as active; i = inactive; ? = inconclusive; · = no result given; [ ] = dose if it differs, or a comment. This is a sample that favours compounds with a hit; in the whole collection about 0.78% have one here. Unless noted, no rule for the calls is given here.

SMILES	RGS16-Gao	RGS7-Gao	RGS4-Gao reg	RGS8-Gao	Biotin-avidin	RGS8-Gao single	RGS7-Gao confirm	RGS16-Gao single	RGS4-Gao single	RGS19-Gao single	others
CCn1cc(C(=O)O)c(=O)c2cnc(N3CCN(C(=S)NC(=O)c4ccccc4)CC3)nc21	89.9	?	79.0	94.5	·	·	·	·	·	·
Cc1cc(C)c2c(=O)n(CC(=O)Nc3cccc(F)c3)sc2n1	17.3*	?	83.3	70.9	0.0	66.8*	97.8	17.3*	85.3	23.8*	RGS4-Gao HTS=83.3*
Cc1ccc(NC(=S)/C(=C(\[O-])c2ccc(C)c([N+](=O)[O-])c2)[n+]2ccccc2)cc1C	57.9	103.8	100.5	89.5	·	·	·	·	·	·
C/C(=C\C(=O)C(F)(F)F)Nc1ccc(C)cc1	597.8	116.8	120.2	166.3*[activator]	-0.3	98.6	100.7	97.4	98.7	103.7	RGS4-Gao HTS=120.2*
Nc1cc(N2CCCCC2)c([N+](=O)[O-])cc1Cl	109.3	98.7	101.6	102.3	·	·	·	·	·	·
CC1C(=O)CC(c2ccccc2)NC1c1ccccc1 (stereo not drawn)	406.6*[activator]	105.9	117.1	125.4	-0.6	101.3	102.7	100.0	103.5	102.2	RGS4-Gao HTS=117.1*
CC(=O)c1cccc(NC(=O)NCCc2c[nH]c3ccccc23)c1	88.4	?	88.7	95.6	·	·	·	·	·	·
COCCCNC(=O)COc1ccc(S(=O)(=O)NCc2ccccc2)cc1Cl	i	274.6*[activator]	314.2*[activator]	407.2*[activator]	-1.3	98.8	77.3	94.3	88.9	57.2
Cc1ccc2[nH]cc(CCNC(=O)Nc3ccccc3)c2c1	·	·	·	·	0.3	104.3	107.1	105.2	102.3	96.9
CCOC(=O)Cc1csc(NC(=O)c2cc3c(s2)CCCC3)n1	101.2	111.9	104.8	100.8	·	·	·	·	·	·
CCC(CO)N=CC1=C(O)C(C(=O)c2ccccc2)CCC1=O (stereo not drawn)	100.6	98.3	101.5	100.7	·	·	·	·	·	·
COc1cc(C(=O)N2CCC(O)(c3ccccc3)CC2)cc(OC)c1OC	·	·	·	·	-1.5	102.1	106.2	104.1	102.9	105.0
CC(=O)NC(Cc1c[nH]c2ccccc12)C(=O)OCC(=O)Nc1cc(C)on1 (stereo not drawn)	29.0	112.4	72.4	21.3*	-0.4	106.4	105.5	111.0	108.0	110.9	RGS4-Gao HTS=72.4*
Cc1ccccc1N=C(NOCc1ccc(Cl)cc1Cl)c1nonc1N	·	·	·	·	2.2	96.2	95.0	93.9	96.3	103.1
COc1cc(OC)cc(-c2nc(-c3ccccc3OC)no2)c1	3.8*	10.1*	0.9*	13.6*	-2.1	109.3	108.7	109.1	110.7	110.0
COc1ccccc1OCC(=O)N1CC2(C)CC1CC(C)(C)C2 (stereo not drawn)	98.2	97.5	96.3	95.6	·	·	·	·	·	·
Cc1nc2ccc(NC(=S)NCc3ccccc3)cc2nc1C	96.5	?	98.5	100.0	·	·	·	·	·	·
COc1cc(C(=O)N/N=C/c2ccccn2)cc(OC)c1OC	12.5*	?	20.4*	13.0*	-1.8	100.7	104.8	101.1	101.5	107.2
O=C(Nc1ccc2c(c1)S(=O)(=O)N=C1CCCCCN12)c1ccccc1Cl	96.4	?	99.8	101.6	·	·	·	·	·	·
CCOC(=O)Cc1csc(NC(=O)c2csc3c2CCCC3)n1	3.8	19.3*	28.9*	14.3*	-1.6	92.8	91.2	88.5	91.8	88.0
Cc1ccc(CN(c2ccc(C(=O)N3CCc4ccccc4C3)cc2)S(C)(=O)=O)cc1	89.4	103.5	105.0	96.9	·	·	·	·	·	·
CCN1CCN(C(=O)Nc2ccc(Cc3ccc(NC(=O)N4CCN(CC)CC4)cc3)cc2)CC1	100.8	98.1	100.1	100.1	·	·	·	·	·	·
O=c1c2ccccc2sn1-c1nccs1	78.2	101.0	98.3	75.4	·	·	·	·	·	·
Cc1cc(C)c(NC(=O)c2cc3c(nc4sccn43)s2)c(C)c1	98.4	100.5	98.3	98.5	·	·	·	·	·	·
CCN1/C(=C/C(C)=C/c2sc3ccccc3[n+]2CC)Sc2ccccc21	39.1	79.6	56.8	53.2*	-4.8	83.9	92.5	80.0	97.9	83.8	RGS4-Gao HTS=56.8*
SMILES	RGS16-Gao	RGS7-Gao	RGS4-Gao reg	RGS8-Gao	Biotin-avidin	RGS8-Gao single	RGS7-Gao confirm	RGS16-Gao single	RGS4-Gao single	RGS19-Gao single	others
CCOC(=O)c1cc2occc2n1CCCN1C(=O)c2ccccc2C1=O	101.0	100.7	99.7	101.6	·	·	·	·	·	·
CS(=O)(=O)N(CC(=O)Nc1cccnc1)c1ccc2c(c1)OCCO2	139.9	101.3	109.1	108.7	·	·	·	·	·	·
CC(C)(C)c1ccc(C(=O)NC(Cc2ccccc2)C(=O)O)cc1 (stereo not drawn)	98.7	97.8	102.5	100.9	·	·	·	·	·	·
COc1ccc(-n2nc(C(=O)NCC(=O)N3CCN(C)CC3)c3ccccc3c2=O)cc1OC	222.4	110.2	108.5	141.8*[activator]	-0.2	100.3	99.3	97.6	98.4	91.9	RGS4-Gao HTS=108.5*
CC1CN(C(=O)COC(=O)[C@@H]2CC(O)CN2S(=O)(=O)c2ccc3c(c2)OCCO3)CC(C)O1 (stereo partly drawn)	100.3	100.6	102.9	99.8	·	·	·	·	·	·
Nc1nc(Cl)cc(Nc2ccccc2Cl)n1	100.6	?	97.9	100.3	·	·	·	·	·	·
CS(=O)(=O)NCCOc1ccc(S(=O)(=O)NCCOc2ccccc2)cc1	98.2	?	101.7	101.1	·	·	·	·	·	·
O=C(NCc1ccccc1)C1CCN(S(=O)(=O)N2CCOCC2)CC1	100.8	99.7	97.5	98.5	·	·	·	·	·	·
CCCCCOc1ccc(CSC(=N)N)cc1[N+](=O)[O-]	43.3	49.4*	41.7*	65.4	0.5	105.7	109.0	106.1	104.9	106.6
CCc1ccc(NC(=O)CN2CCc3ccccc3C2)cc1	99.5	101.5	100.8	101.6	·	·	·	·	·	·
CCN(C(=O)CSc1cc(C)c2ccccc2n1)C1CCS(=O)(=O)C1 (stereo not drawn)	8.0*	12.4*	13.9*	13.0*	-0.1	98.2	92.9	96.2	95.1	75.7
O=C(N1CCN(Cc2ccccc2)CC1)C12CC3CC(CC(C3)C1)C2	·	·	·	·	1.7	100.2	101.3	102.9	104.2	100.6
Cc1cc(N2CCC(C)CC2)nc(-c2ccccc2O)n1	98.6	?	101.7	99.1	·	·	·	·	·	·
Cc1cc(=O)[nH]c(SCn2nnc3ccccc3c2=O)n1	34.4	29.6*	36.2*	36.5*	-1.8	99.7	96.8	95.8	96.0	103.2
CCOC(=O)/C(C#N)=N/Nc1ccccc1OC	19.8*	88.0	88.1	65.3	-0.7	102.2	94.9	101.1	98.4	91.8	RGS4-Gao HTS=88.1*
